Source: PubChem BioAssay AID624331 (National Center for Advancing Translational Sciences (NCATS), 2012)
Records with an inconclusive call do not appear. Unmarked numbers belong to inactive results. Calls of active or inactive are those of the source. Calls come from the whole dose curve; as a rule, active = well fitted activation curve with a large enough effect; inconclusive = small, poorly fitted or top-dose-only effect; inactive = no such curve, though single readings can be large or run the other way.

Assay: qHTS assay for re-activators of p53 using a Luc reporter: Hit Validation with no p53 Expressed; for activity change, positive = activation: 0% is about no effect
Settings: p53-null cells, luciferase reporter counter-screen; series mostly up to 46.1 µM; activity change, positive = activation: at the top concentration
Procedure, shortened: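 Counter-screen of primary hits in a cell line not transfected with p53, in Opti-MEM with 10% FBS; compounds at several concentrations (10 mM stock, 1:5; top 46.1 µM in well), 24 h at 37 deg C, 5% CO2. Luminescence read after 10 min with Amplite reagent.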
Potency is the fitted concentration of half-maximal effect.

Row | SMILES | activity change, positive = activation | Potency
1 | Cc1ccc(OCCN2CCOCC2)cc1C | 7.55% | –
2 | COc1ccc(CCNC2CCC(c3ccccc3)CC2)cc1 (centres undefined) | -20.8% | –
3 | Cc1ccc2cc(CCNC(=O)c3ccco3)c(=O)[nH]c2c1C | 82.1% | –
4 | COC(=O)c1nn(-c2ccc(-c3ccccc3)cc2)cc1O | 13.6% | –
5 | c1ccc(-c2cc3cc4c(cc3cn2)OCO4)cc1 | 67.8% | –
6 | Cc1cccc(NC(=O)/C=C/c2ccc(Cl)cc2)n1 | -19.5% | –
7 | c1ccc2c(c1)CCN(c1nc3cc4c(cc3s1)OCO4)C2 | 16.3% | –
8 | CC12CCC(C(=O)N(CSC(=S)N/N=C\c3ccccc3O)C1=O)C2(C)C (centres undefined) | 52% | –
9 | N=C1C(c2nc3ccccc3s2)=C(O)CN1Cc1ccccc1 | -9.16% | –
10 | COc1cc(OC)cc(C(=O)NNC(=O)c2ccccn2)c1 | -11.2% | –
11 | O=C(/C=C/c1cccs1)Nc1ccc(Br)cn1 | 6.73% | –
12 | Cc1ccc2cc3cc(C(=O)N4CCCCCC4)oc3nc2c1 | 47.8% | –
13 | Cc1ccc(CNc2cc(C(=O)O)ccc2Cl)s1 | 86% | –
14 | O=C(COC(=O)c1cc2ccccc2oc1=O)Nc1cccc(S(=O)(=O)N2CCCCCC2)c1 | -57.6% | –
15 | Cc1cccc(NC2SC(=O)N(c3ccccc3)C2=O)c1 (centres undefined) | -20.2% | –
16 | C=CCNc1nc(-c2cc3ccccc3o2)cs1 | 35.2% | –
17 | O=S(=O)(CCOc1ccccc1)c1nc2ccccc2[nH]1 | -63.1% | –
18 | Cc1ccc(OC(=O)c2cccc(S(=O)(=O)N3CCCC3)c2)c(-n2nc3ccccc3n2)c1 | 15.2% | –
19 | Cc1cc(C(=O)COC(=O)c2cccc(O)c2)c(C)n1C1CC1 | -26.1% | –
20 | O=C(N/N=C\c1cccc(Cl)c1)c1n[nH]c2c1CCCC2 | -19.5% | –

Row | SMILES | activity change, positive = activation | Potency
21 | Cc1cc(C)nc(SCC(=O)OCC(=O)Nc2nc3ccccc3s2)n1 | 93.7% | –
22 | Cc1cc(NC(c2cccnc2)c2ccc3cccnc3c2O)no1 (centres undefined) | 42.9% | –
23 | O=C(Nn1c(SCc2ccc([N+](=O)[O-])cc2)nc2ccccc2c1=O)c1ccc(F)cc1 | 24.3% | –
24 | Cc1cc2[nH]c3ccccc3c2c(C)n1 | -28.9% | –
25 | Cc1cc(C(=O)COc2ncnc3sccc23)c(C)n1C1CC1 | -19.7% | –
26 | COc1ccc(C2SCCN2C(=S)Nc2ccc(Cl)cc2)cc1 (centres undefined) | -24.4% | –
27 | O=C(COC(=O)c1ccc(-c2nnc(-c3ccccc3)o2)cc1)c1ccccc1 | – | 146 nM (active)
28 | Cc1ccc(C)c(N2CCN(C(=O)CCc3nc(-c4ccccc4C(F)(F)F)no3)CC2)c1 | 65.2% | –
29 | CCOC(=O)c1c(NC(=O)C2COc3ccccc3O2)sc2c1CCN(Cc1ccccc1)C2 (centres undefined) | 7.72% | –
30 | Cc1nc(SCC(=O)Nc2nccs2)c(C#N)c(C)c1C | 9.01% | –
31 | O=C1c2cccc3cc([N+](=O)[O-])cc(c23)C(=O)N1CCN1CCCC1 | -32.6% | –
32 | Cc1cc([N+](=O)[O-])ccc1NC(=O)/C=C/c1cccs1 | -2.37% | –
33 | COC(=O)c1ccc(-c2nc(-c3cccs3)no2)cc1 | -36% | –
34 | O=C(NC(=S)Nc1cccc(O)c1)C1CCCCC1 | 20.3% | –
35 | O=C(Cc1ccccc1)NCc1ccc(F)cc1 | 13.7% | –
36 | COc1ccc(C(=O)Nc2nnc(C(F)(F)F)s2)cc1 | -57.8% | –
37 | Cc1noc(C)c1C(=O)OCC(=O)N1CCc2ccccc21 | 36.3% | –
38 | c1cnc2c(OCc3nc4ccccc4[nH]3)cccc2c1 | 89.4% | –
39 | Cc1cccc2nc(CSC(=N)N)c(Br)n12 | -13.8% | –
